3CLpro inhibitor: SARS-CoV 3CLpro protease inhibitors, primary screen, biochemical, quenched FRET. Replicase polyprotein 1ab (Severe acute respiratory syndrome coronavirus), P0C6X7. AID 1706, 2009. recombinant SARS-CoV 3CLpro, quenched FRET peptide cleavage. hit rate 0.14% among 290,000. inhibition, % at 6 µM; in the data active means inhibition above about 12%
CCHFV vOTU inh: CCHFV vOTU protease inhibitors, primary screen, biochemical, Pep-AMC substrate, fluorescence. Crimean-Congo hemorrhagic fever virus L polyprotein viral ovarian tumor (vOTU) protease …. inhibition, % at 11.5 µM. hit rate 0.55% among 370,000; in the data active means inhibition above about 30%; further: 0% = vehicle wells with enzyme and 100% = no enzyme wells
BoNT F protease: BoNT/F light chain protease inhibitors, primary screen, biochemical, flow cytometry, MLPCN library. inhibition, % at 10 µM. Botulinum neurotoxin type F light chain protease (Clostridium botulinum). Multiplex microsphere protease cleavage assay. hit rate 0.22% among 360,000; in the data active means inhibition above about 35%, passing the limit was not always enough; inconclusive means no clear call, values can overlap the other calls; further: plate controls were buffer without enzyme for full effect and enzyme alone for no effect
BoNT A protease: BoNT/A light chain protease inhibitors, primary screen, biochemical, flow cytometry, MLPCN library. multiplex microsphere protease substrate cleavage. AID 588499, 2011. hit rate 0.17% among 360,000. Botulinum neurotoxin type A light chain protease (Clostridium botulinum A str. ATCC 3502). inhibition, % at 10 µM; further: plate controls were buffer without enzyme for full effect and enzyme alone for no effect
Autofluor counter: compound fluorescence in toxin protease inhibitor counterscreen | compound autofluorescence counterscreen, microsphere flow cytometry; hits give high values | fluorescence intensity (no concentration beside the values) | hit rate 3.1% among 360,000 | AID 624483; in the data active means fluorescence intensity above about 16000; inconclusive means no clear call, values can overlap the other calls
Anthrax LF prot: Bacillus anthracis LF protease inhibitors, primary screen, biochemical, multiplex microsphere, MLPCN library | hit rate 0.12% among 360,000 | multiplex microsphere protease cleavage assay | inhibition, % at 10 µM | Lethal factor (Bacillus anthracis), P15917 | AID 588501, 2011; further: plate controls were buffer without enzyme for full effect and enzyme alone for no effect
Active calls of the source: *; ? = inconclusive; · = no result given. Only some compounds are listed: those with a hit (about 3.9% of all), similar ones and a draw of the others. Unless noted, no stated cut-off is given here; in the data, active means inhibition above about 30%; inconclusive means no clear call, values can overlap the other calls; inactive means below that.

SMILES | 3CLpro inhibitor | CCHFV vOTU inh | BoNT F protease | BoNT A protease | Autofluor counter | Anthrax LF prot
CC1CN(c2nc3ccccc3nc2C(C#N)C(=O)OC2CCCCC2)CC(C)O1 (stereo not drawn) | -0.9 | 4.3 | 2.8 | ? | 21164* | 15.9
CCOC(=O)/C=C1\CN(Cc2cc(OC)c(OC)c(OC)c2)S(=O)(=O)c2ccccc21 | -1.1 | 4.8 | -1.9 | 0.4 | 2907 | 3.3
O=C(Nc1ccc(N2CCOCC2)nc1)c1ccc(F)cc1 | 3.5 | 5.1 | -1.4 | 0.5 | 22364* | -1.2
Cc1ccc(C(C#N)N2CCOCC2)cc1 (stereo not drawn) | 2.6 | -11.4 | 2.4 | 0.7 | 22170* | 1.4
Cc1cc2n(n1)C(c1cn(-c3ccccc3)nc1C)Nc1ccccc1-2 (stereo not drawn) | 3.0 | -0.4 | -1.3 | ? | 22907* | -1.4
Cc1ccc(Cl)cc1N1CCN(S(=O)(=O)c2c(C)[nH]c(=O)[nH]c2=O)CC1 | 1.5 | 11.4 | 1.4 | ? | 19342* | 0.4
COc1ccc(S(=O)(=O)N2CCC(NC(=O)Nc3ccc(C)cc3)CC2)cc1 | 0.1 | 3.3 | 5.0 | ? | 20464* | -5.8
O=C(c1ccc(F)cc1F)N1CCC(Oc2cccnc2)CC1 | · | 10.3 | · | · | · | ·
Cc1ccc(N2CCN(CC3CC=CCC3)CC2)cc1 (stereo not drawn) | 0.8 | -7.1 | 2.7 | 2.3 | 21210* | -2.2
COc1ccc(N2C3=[N+](CCCC3)CC2(C)O)cc1 (stereo not drawn) | · | 3.6 | -4.3 | -2.7 | 16662* | -4.2
Cn1cnc(CCNC(=O)C[C@H]2CC[C@@H]3[C@H](COC[C@H](O)CN3C(=O)C3CCCC3)O2)c1 | · | 4.4 | · | · | · | ·
O=C(O)CCCCCCCCc1cn(CCc2c[nH]c3ccccc23)nn1 | 7.4 | 0.1 | -6.3 | -0.7 | 3937 | 1.4
CC1=CC2(C(Cc3ccccc3)N(CC3CC3)C(=NC(=O)c3ccccc3)N2C(=O)OCc2ccccc2)n2c(=O)n(-c3ccccc3)c(=O)n2C1 (stereo not drawn) | · | 2.8 | · | · | · | ·
CCNS(=O)(=O)c1ccc(CCC(=O)N2CCCC2)cc1 | -0.6 | 14.1 | ? | 0.2 | 3604 | -10.2
COc1ccc(OCCn2c(N)nc3ccccc32)cc1 | -0.2 | -13.8 | 12.2 | -4.0 | 3931 | -9.5
COC(=O)C1CCN(C(=O)CN2CCC(C(=O)c3ccc(C)cc3)CC2)CC1 | · | -3.7 | · | · | · | ·
COC(=O)c1c(C)cc(O)c(C=O)c1O | · | · | -2.5 | -0.6 | 5574 | -0.4
Cc1c(NC(=O)c2cc(-n3cnnc3)ccc2Cl)cccc1-c1nc2ccccc2o1 | -3.0 | -7.4 | -19.4 | -0.4 | 2147 | -5.6
CC(=O)N1NC(=Nc2ccccc2)SC1(C)C | -1.4 | 8.5 | -2.7 | -1.1 | 3340 | -1.8
COc1nc(OC)nc(N2CCC(C(=O)NCc3cccs3)CC2)n1 | -6.5 | -5.3 | 2.9 | ? | 21111* | -0.3
Cc1nnc(SCC(=O)Nc2nccs2)s1 | -1.9 | -6.0 | -2.0 | 0.2 | 20118* | -3.0
CC(C)OC(=O)CSc1nnc2n1C(C)(C)Cc1ccccc1-2 | -0.8 | 0.1 | -0.6 | 0.3 | 16487* | -2.6
CCN1CCN(C(=O)c2ccc3c(=O)n(Cc4ccccc4OC)c(=S)[nH]c3c2)CC1 | 1.1 | -8.2 | 7.1 | 6.7 | 18735* | -4.9
O=C(OCc1cn([C@@H]2C[C@H](c3ccccc3)N(C(=O)c3cccs3)C[C@H]2O)nn1)c1ccccc1 | · | 4.3 | -0.7 | 0.0 | 3725 | -7.7
CC(C)(C)NC(=O)CN(Cc1cccs1)C(=O)CN1C(=O)C(=O)c2ccccc21 | 6.2 | 1.7 | 5.1 | 0.5 | 3311 | -3.6
SMILES | 3CLpro inhibitor | CCHFV vOTU inh | BoNT F protease | BoNT A protease | Autofluor counter | Anthrax LF prot
COc1ccc(C2c3ccc4ccccc4c3Oc3ncn(CCN(C)C)c(=N)c32)cc1 (stereo not drawn) | -6.9 | 3.4 | 10.8 | -4.0 | 3797 | 0.4
CCc1ccc(C2C(C#N)=C(N)N(N(C)C)C3=C2C(=O)CCC3)cc1 (stereo not drawn) | -3.8 | 22.0 | -3.6 | -0.7 | 3413 | -7.1
O=C(NCc1ccccc1)c1cc(=O)nc2sc(-c3ccccc3)nn12 | -6.9 | -3.5 | 0.1 | -1.5 | 23048* | 1.1
CCOc1ccc(C(=O)c2ccc(OCC)c(N)c2)cc1N | 4.6 | 24.3 | -1.8 | 0.4 | 16397* | -3.5
O=C(CCc1ccccc1)c1ccc2c(c1)OCCCO2 | -0.3 | 5.1 | 4.3 | ? | 19780* | -0.9
CC(C)CC(C(=O)Nc1ccccc1)N1C(=O)C2C3C=CC(C3)C2C1=O (stereo not drawn) | 2.1 | 15.8 | 5.1 | 0.0 | 3377 | -0.1

Assay outcomes from PubChem.
